Bioassay records as filed in PubChem BioAssay.
ClpP mod – qHTS Assay for Activators of ClpP | actives 1.9% (n = 340,000) | AID 651965, 2013 | Potency, µM (series often up to 57.5 µM) | purified B. subtilis ClpP, FRET peptide cleavage, 20 min | ATP-dependent Clp protease proteolytic subunit (Bacillus subtilis (strain 168)), P80244; active = well fitted falling curve with a large enough effect; inconclusive = small, poorly fitted or top-dose-only effect; inactive = no such curve, though single readings can be large or run the other way; note: the source files actives as falling curves though it sought activators and does not explain the sign; nearly all actives have a fitted effect of over 65% in size
Target sequence (P80244 whole entry, looked up): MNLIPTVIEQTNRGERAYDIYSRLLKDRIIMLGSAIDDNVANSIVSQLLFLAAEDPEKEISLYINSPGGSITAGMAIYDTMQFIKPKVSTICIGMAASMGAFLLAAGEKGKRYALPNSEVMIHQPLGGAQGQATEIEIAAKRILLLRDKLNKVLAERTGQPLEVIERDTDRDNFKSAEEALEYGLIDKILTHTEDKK
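Purified B. subtilis ClpP, 10 microg/mL final in Tris/HCl pH8 with KCl, BSA, glycerol and Tween-20, cleaved an Abz/nitrotyrosine-quenched decapeptide. Fluorescence (ex 320, em 430) was read at 0 and 20 min at room temperature. Delta was normalized to 5.8 microM ADEP and DMSO/no-enzyme controls.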
Abeta yeast res – A-beta toxicity reversal in yeast; AID 1347071; actives 0.063% (n = 410,000); Potency, µM (highest dose often 46.1 µM), usual class: activators; yeast expressing A-beta42, growth rescue, OD600, 48 h; response scale: 0% DMSO, 100% iron-clioquinol control; note: nearly all actives have a fitted effect of over 55% in size
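Yeast A-beta toxicity model in growth medium with pinned compounds, 48 h at 30 C; growth read as absorbance at 600 nm. Normalized to FeCl3/clioquinol equimolar mix (positive) and DMSO (negative).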
MmCpn inh – blocks the Methanococcus maripaludis chaperonin Mm-Cpn. purified Mm-Cpn ATPase, ADP Transcreener TR-FRET. Potency, µM (highest dose often 76.9 µM), actives largely listed as inhibitors. actives 0.031% (n = 330,000); note: nearly all actives have a fitted effect of over 80% in size
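Measured: ADP formation by purified Mm-CPN. Conditions: 25 nM protein, 10 uM ATP, Tris pH 7.4 with Mg2+, K+ and DTT, 37°C for 30 min. Detection: Transcreener HTRF after 30 min at room temperature.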
TDP-43 yeast inh – rescues yeast growth from TDP-43 toxicity | TDP-43 expressing yeast growth rescue, BacTiter-Glo, 24 h | Potency, µM (doses to about 46.1 µM), hits mostly activators | actives 1.8% (n = 410,000) | AID 652104; note: nearly all actives have a fitted effect of over 50% in size
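Growth rescue of TDP-43-toxic yeast measured as ATP luminescence (BacTiter-Glo). Cells grown to mid-log in raffinose, induced in galactose at OD600=0.02, exposed to compound 24 hr at 30 deg C.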
FUS yeast rescue – rescues growth of FUS-expressing yeast; S. cerevisiae FUS-expressing, growth rescue, OD600, 24 h; Potency, µM (doses to about 76.6 µM), most hits filed as activators; actives 0.24% (n = 390,000); AID 1347120; note: nearly all actives have a fitted effect of over 55% in size
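Read-out: OD at 600 nm after 24hr at 30C, reporting rescue of FUS-induced yeast toxicity. Cells at OD 0.005 in galactose (2%) minimal medium; compounds tested in a dilution series; CP55940 titration from 92uM final as control.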
aSyn rescue – inhibitors of alpha-synuclein toxicity in yeast; Yeast expressing alpha-synuclein, growth rescue, BacTiter-Glo, 24 h; Potency, µM (top dose mostly 46.1 µM), most hits filed as activators; actives 0.14% (n = 370,000); AID 652106; note: nearly all actives have a fitted effect of over 65% in size
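Galactose-induced alpha-syn yeast (OD600=0.02, raffinose-pregrown) + pinned cpd, 24 hr, 30 deg C; growth by BacTiter-Glo luminescence. Growth restoration scores as activation.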
Of the large screens only hits and unclear results are named; the others gave an inactive call. The list is not random: actives were taken first. Their share in the collection is about 3.6%. Unless noted, calls come from the whole dose curve; as a rule, active = well fitted curve in the direction sought with a large enough effect; inconclusive = small, poorly fitted or top-dose-only effect, or another doubt; inactive = no such curve, though single readings can be large; an effect the other way counts as inactive or inconclusive.

COc1ccc(C(=O)CCC(=O)O)cc1	none
CC(C)(C)c1ccc(C(=O)Nc2cc(Cl)c(F)cc2C(=O)O)cc1	none (no result: ClpP mod, Abeta yeast res, MmCpn inh, TDP-43 yeast inh, aSyn rescue)
COc1ccc2cc(/C=N/NC(=O)c3ccc(CN(c4cccc(Cl)c4Cl)S(C)(=O)=O)cc3)c(Cl)nc2c1	ClpP mod 17.8µM (no result: FUS yeast rescue)
O=C(C[N+]12CN3CN(CN(C3)C1)C2)c1ccc(Br)cc1	none (no result: Abeta yeast res, MmCpn inh, TDP-43 yeast inh, FUS yeast rescue, aSyn rescue)
Cc1oc2ncn(CC(C)C)c(=O)c2c1C(=O)NCCCN(Cc1ccccc1)C(C)C	none (no result: MmCpn inh, aSyn rescue)
COCCN=c1scc(-c2cc(OC)c(OC)c(OC)c2)n1/N=C/c1c(C)[nH]c2ccccc12	TDP-43 yeast inh 22.4µM, FUS yeast rescue 12.6µM
O=C(Nc1ccc(-c2nc3ccccc3[nH]2)cc1)c1ccccc1NS(=O)(=O)c1ccc(F)cc1	ClpP mod 35µM (no result: FUS yeast rescue)
COc1ccc(OC)c2c(C)ccnc12	none (no result: Abeta yeast res, MmCpn inh, TDP-43 yeast inh, FUS yeast rescue, aSyn rescue)
CN(C)c1ccc(C(=O)c2ccccc2)cc1	TDP-43 yeast inh 12.6µM
CC(=O)N1CCc2c(sc3c2c(=O)n(CCc2ccccc2)c(=O)n3Cc2ccc(Cl)cc2)C1	TDP-43 yeast inh 32µM, FUS yeast rescue inconclusive (no result: MmCpn inh, aSyn rescue)
Cc1cc(N(C)C)c(C)cc1/C=C/c1ccnc2ccccc12	none (no result: Abeta yeast res, MmCpn inh, TDP-43 yeast inh, FUS yeast rescue, aSyn rescue)
Cc1cccc(NC(=S)NCc2ccc3c(c2)OCO3)c1	TDP-43 yeast inh 18µM
COCCNc1nc2cc(-c3ccc(C)cc3)sc2c(=O)n1C	ClpP mod inconclusive, TDP-43 yeast inh 11µM (no result: MmCpn inh)
CC1(C(=O)NS(=O)(=O)c2ccccc2Cl)CCN1C(=O)C1(c2ccc(Cl)cc2)CC1 (centres undefined)	TDP-43 yeast inh 35µM (no result: MmCpn inh)
COc1ccc2cc(/C=N/O)c(Cl)nc2c1	TDP-43 yeast inh inconclusive
CCOC(=O)c1cnc(-n2nc(C)cc2C)nc1Nc1ccc(C)cc1	none (no result: FUS yeast rescue)
Cc1ccc(CNc2nc3cc(-c4ccccc4)sc3c(=O)n2C)c(C)c1	ClpP mod 28µM, TDP-43 yeast inh inconclusive, FUS yeast rescue inconclusive (no result: MmCpn inh)
CCOc1ccc2nc(NCCNC(=O)Nc3cccc(C)c3)c(C#N)cc2c1	ClpP mod 16µM
NC(=O)c1ccccc1NS(=O)(=O)c1ccccc1	ClpP mod 28µM (no result: aSyn rescue)
Cc1cc(C)c(NC(=O)C2CCN(c3nn4c(=O)cc(C)nc4s3)CC2)c(C)c1	none (no result: MmCpn inh, aSyn rescue)
CCOC(=O)N1CCc2c(sc3c2C(=O)NC(c2cc(OC)c(OC)c(OC)c2)N3)C1 (centres undefined)	none (no result: MmCpn inh, aSyn rescue)
CCOc1ccccc1NC(=O)COC(=O)c1cn(CC)c2nc(C)ccc2c1=O	TDP-43 yeast inh 35µM (no result: MmCpn inh, aSyn rescue)
N#C/C(=C\c1ccc([N+](=O)[O-])cc1)c1ccccn1	TDP-43 yeast inh 13µM
O=C(O)c1c2c(nc3ccccc13)CCCCC2	none (no result: FUS yeast rescue)
COc1ccc(S(=O)(=O)N2CCCCCC2)cc1C(=O)NCc1ccccc1Cl	ClpP mod 25.1µM
COC(=O)C(C)Nc1cccc(Br)c1 (centres undefined)	none
CCCC(=O)N1CCC1(C)C(=O)Nc1ccc(-n2cccc2)cc1 (centres undefined)	TDP-43 yeast inh 20µM (no result: MmCpn inh)
COc1ccc(Cc2c(-c3ccccc3)nc3ccc(Cl)cn23)c(C)c1	none (no result: MmCpn inh)
N#Cc1cccc(-c2csc(C(O)(c3ccccc3)C(F)(F)F)n2)c1 (centres undefined)	Abeta yeast res 13µM (no result: MmCpn inh)
CC(C)(C)Cc1c(-c2ccco2)nc2ccc(Cl)cn12	TDP-43 yeast inh 11µM, aSyn rescue inconclusive (no result: MmCpn inh)
Clc1ccc2oc(-c3cccnc3)nc2c1	ClpP mod 25µM, TDP-43 yeast inh inconclusive
CCc1cc2c(cc3c(=O)n(CC(=O)N4CCN(c5cccc(C)c5C)CC4)nc(CC)n32)s1	none (no result: MmCpn inh, aSyn rescue)
CC(=O)Nc1ccc(NC(=O)c2ccc(NS(=O)(=O)c3cc(C(C)(C)C)cc(C)c3C)cc2)cc1	ClpP mod 28µM
CCOc1ccccc1NC(=O)Cn1c(=O)n(CC(=O)NCc2ccccc2Cl)c(=O)c2sccc21	none (no result: MmCpn inh, aSyn rescue)
CCc1ccc(N=c2c([N+](=O)[O-])nn(-c3ccccc3)n2O)cc1	Abeta yeast res inconclusive, TDP-43 yeast inh 13µM
CC1CC(C)CN(C(=O)C(NS(=O)(=O)c2ccc(Br)s2)c2ccccc2)C1 (centres undefined)	TDP-43 yeast inh 14.1µM
O=C(NCCCN1CCN(c2ccc(F)cc2)CC1)c1ccc2nc(Cc3ccccc3)oc2c1	none (no result: MmCpn inh, aSyn rescue)
CN(C)c1ccc(/C=C(\C#N)c2ccccn2)cc1	ClpP mod inconclusive
COC(=O)c1cc(NS(=O)(=O)c2ccc(NCc3cccnc3)c(N)c2)cc(C(=O)OC)c1	none (no result: FUS yeast rescue)
CCCCC(=O)Nc1nc(-c2ccc(S(=O)(=O)N3CCOCC3)cc2)cs1	ClpP mod 28.2µM (no result: FUS yeast rescue)
O=C(Nc1ccc(Cl)c(-c2nc3ccccc3o2)c1)c1cccc2c(Cl)cccc12	none (no result: MmCpn inh, aSyn rescue)
COc1ccc(C2C3=C(CC(C)(C)CC3=O)Nc3n[nH]c(C)c32)cc1 (centres undefined)	ClpP mod 35.5µM
Cc1cccc(NC(=O)NCc2ccc3c(c2)OCO3)c1	none (no result: ClpP mod, Abeta yeast res, TDP-43 yeast inh, FUS yeast rescue, aSyn rescue)
CCOc1ccccc1NC(=O)Nc1nnc(N2CCCC(C)C2)s1 (centres undefined)	none (no result: MmCpn inh, aSyn rescue)
O=C(OCc1ccccc1Cl)c1ccc(-n2cnnc2)cc1	TDP-43 yeast inh 13µM
Cc1ccc(C(=O)N2CCN(c3cccc(C)c3C)CC2)o1	TDP-43 yeast inh 13µM
